In ChEMBL document CHEMBL3988442, “University of Dundee, Small-Polar-MMV Screening Library” (2021):
Hit rate of the full screen: of about 48,000 compounds, about 13,000 (27%) showed an effect of 50% or more. Some of the results follow.

These compounds were tested on Wolbachia pipientis (assay: Anti-Wolbachia Cell-Based Screen). Details: 5 µM.
Type: functional
Parameters: scale not given: in the data most compounds retested in dose-response had high values

Compound	Percent Effect [%]
O=C(Nc1ccccc1C(=O)NCCCN1CCOCC1)c1ccco1	10.69
Cc1ccn(CCC(=O)NC(C)Cc2ccco2)n1 (configuration not stated)	108
CN(C)c1ncccc1CNC(=O)N1CCN(C)c2ccccc2C1	-11.25
O=C(O)C(F)(F)F.O=C(O)C(F)(F)F.O=C(O)C(F)(F)F.c1ccc(CN2Cc3[nH]nc(COc4cccnc4)c3C2)nc1	6.723
CN(Cc1ccc(OC(F)F)cc1)C(=O)CS(=O)(=O)c1ccc(Cl)cc1	-2.734
Fc1cnc(N2CCO[C@H]3[C@H](OCC4CCOCC4)CC[C@@H]32)nc1.O=C(O)C(F)(F)F	113.1
Cc1ncnc2c1CCN(C(=O)Cc1cccc(F)c1)CC2	0.1924
COCCN(CC(F)F)c1cc(COC)nc2ncnn12	3.034
CN(C)C(=O)CN1C[C@@H]2CC[C@H](C1)N(Cc1cccc(Cl)c1Cl)C2	-2.337
O=C(c1cnc(NCc2cccnc2)c(Cl)c1)N1CCCCC1	2.275
CN1CCc2ccc(NCc3cscn3)cc2C1=O	26.59
COC(=O)c1cc(CN2CCN(c3nc(C)cnc3C)CC2)ccc1O	-22.17
CCCOc1ccc(C(=O)N2C[C@@H](CN3CCCC3)[C@@H](CO)C2)cc1Cl	0.3871
Cc1cc(F)cc(CN2CCCn3nc(CNS(C)(=O)=O)cc3C2)c1	-6.917
CCn1cc(CNC(=O)CCc2nnc(-c3ccc(C)s3)o2)cn1	1.856
O=C(O)[C@@H]1CCN(C(=O)c2ccccn2)[C@@H]1c1ccc(F)cc1	129.5
Cc1cnc(CN2CCN(c3ccc4nncn4n3)C(C)C2)cn1 (configuration not stated)	120.6
O=C1CCSCC(C(=O)N2CCCC2)N1 (configuration not stated)	-10.11
CCc1c(C)sc2ncnc(N3CC[C@@H](N4CCOCC4)[C@H](O)C3)c12	-13.58
Cc1cn2c(n1)CCC(NC(=O)Cn1cncn1)C2 (configuration not stated)	119.2
O=C(NC1CCCCC1)N1CCC(N2Cc3ncccc3C2=O)CC1	2.597
CN1CCCc2ccc(S(=O)(=O)NC(=O)C3CC=CC3)cc21	-3.642
Cc1cccc(NC(=O)NC2CCN(C3CCOC3)CC2)c1 (configuration not stated)	-12.46
CS(=O)(=O)c1nnc(NC(=O)CCc2cccc(Cl)c2)[nH]1	-4.467
CCN(CCNC(=O)C1CCCN(C(C)=O)C1)c1ccccc1C (configuration not stated)	2.266
CN1CC(=O)N(c2cccc(F)c2)CC12CCN(Cc1ccco1)C2 (configuration not stated)	-8.082

Compound	Percent Effect [%]
COc1ccc(F)cc1C(=O)N1CC(c2ccncc2)C1	9.533
OCc1ccc(-c2nccn2CCC2=CCCCC2)o1	-8.705
O=C(c1ccc(O)cn1)N1CCOC(Cc2cccc(C(F)(F)F)c2)C1 (configuration not stated)	9.036
NC(=O)C1CCN(C(C(=O)O)c2ccc(Cl)c(C(F)(F)F)c2)CC1 (configuration not stated)	-1.554
c1cnn(CC2CN(Cc3nnc(C4CC4)o3)CCO2)c1 (configuration not stated)	144.3
Cl.O=C(c1cccnc1)N1CCC2(CC1)CNc1c(F)cccc12	106.5
CC(NC(=O)N(C)Cc1ccc2c(c1)OCO2)c1nncn1C (configuration not stated)	16.38
COCc1ncc(-c2nccn2CCn2cnnc2)cn1	95.42
COCc1ccc(OC)c(CNC2CCCNC2=O)c1 (configuration not stated)	133.5
O=C(NCC1CC1)c1cc2c(s1)CCN2C(=O)c1cccnc1	93.16
CN(C)CCN(Cc1cccnc1)C(=O)c1ccn(-c2ccccc2)n1	1.059
Cc1ccc(C)c(CC(=O)NC2CCC(N3C(=O)CCC3=O)CC2)c1 (configuration not stated)	6.752
CCC(=O)N1CCN(C(=O)Nc2cccc(C#N)c2)[C@H]2CS(=O)(=O)C[C@H]21	-1.601
O=C(c1ccc(-n2cnnc2)cc1Cl)N1CCCC(O)(CO)CC1 (configuration not stated)	1.549
Cc1cnn(CCCNC(=O)NC(C)C(=O)Nc2ccccc2)c1 (configuration not stated)	105.3
CN(C)C(CNC(=O)CCNC(=O)OCC(F)(F)F)c1ccsc1 (configuration not stated)	-11.09
CC(C)(C)NC(=O)COc1ccc(Oc2ccccn2)cc1	-9.446
CC(C)[C@@H]1CN(C(=O)NCCc2ccccc2)C[C@H]1NS(=O)(=O)N(C)C	-13.11
C=C(C)CN1CCC(n2cc(C3CCCC3)nn2)CC1	14.96
CC(C)CN(Cc1ccc(O)c(C(=O)O)c1)Cc1cnn(C)c1	-4.31
COc1ccc(Oc2nccc3occc23)cc1CN1CCCC1	7.902
Cc1ccc(NC(=O)Nc2cnc(N3CCN(C)CC3)nc2)c(Cl)c1	-7.625
CN(C)CCNC(=O)c1ccc2c(-c3nccs3)noc2c1	-16.02
COC(=O)C1CCN(C(=O)c2cc(Br)ccc2-n2cnnn2)CC1	122.5
O=C(CC1CCC2(CC1)CCN(Cc1ccncc1)CC2)N1CCCC1.O=C(O)C(F)(F)F	108.9
Cc1occc1C(=O)N1CCC2(CCCN(c3ncc(F)cn3)C2)C1.O=C(O)C(F)(F)F (configuration not stated)	116.2
